Source: PubChem BioAssay (NCI)
About 83,000 compounds went through this panel and 20% of them were active in at least one assay; those are over-represented in the sample as a whole.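 Step 1: grow cells in 96-well plates. Step 2: add test compound at a single concentration. Step 3: incubate 48 h. Step 4: record percent growth.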 A number with no mark means an inactive call. How the source made its calls: active means growth percent below 10; inactive means the rest.

The compounds below were run on NCI-H322M lung (assay: NCI-60 one-dose screen, 48 h (100 = growth as untreated, 0 = no growth, -100 = all killed)). Settings: 10 µM unless noted.

Compared with `Cc1cccc(-c2nc(Nc3ccc4ncsc4c3)c3ccccc3n2)n1`, `COc1ccc(-c2cc(-c3ccccc3)nc(N3CCN(CCNc4ccnc5cc(Cl)ccc45)CC3)n2)cc1` is lower in growth: 93.5% for the first, 88% for the second.

Going from `N#Cc1cccc(C2C3=C(COC3=O)N(CCO)c3cc4c(cc32)OCO4)c1` (centres undefined) to `COc1ccc2c(c1)c(/C(O)=C1\COC(=O)C1=O)cn2Cc1ccc(F)cc1`, the growth rises from 49.3% to 101%.

Going from `CCN1C(=O)N(CC)C2C1NC(=S)N2/N=C/c1ccc(OC)cc1` (centres undefined) to `COc1ccc2c(c1)/C(=N/c1n[nH]c(=S)s1)C(=O)N2`, the growth rises from 79.4% to 91.8%.

First: Nc1[nH]c(=S)nc2oc(-c3ccccc3)c(-c3ccccc3)c12
Second: c1ccc2c(c1)CCCc1nnc3nc4ccccc4n3c1-2
The growth of the first is higher: 105% for the first, 48.2% for the second.

Compared with `N=C(N)c1ccc(-c2ccc(-c3cc(Cl)cc(Cl)c3)s2)nc1`, `Cc1ccc(-c2nc(SCc3nc4cc(Cl)c(Cl)cc4[nH]3)[nH]c(=O)c2C#N)cc1` is higher in growth: 52.8% for the first, 101% for the second.

Going from `Nc1[nH]n2cc(-c3ccc(F)cc3)nc2c1N=Nc1ccc(S(N)(=O)=O)cc1` to `C#CC#CC#CC#CC#CC#CC#CC#CCC1OC[C@H](COC(=O)O[C@@H](C(=O)O[C@H]2C[C@@]3(O)[C@@H](OC(=O)c4ccccc4)[C@@H]4[C@]5(OC(C)=O)CO[C@@H]5C[C@H](O)[C@@]4(C)C(=O)[C@H](OC(C)=O)C(=C2C)C3(C)C)[C@@H](NC(=O)c2ccccc2)c2ccccc2)O1` (some centres undefined), the growth falls from 41.9% to 31.6%.

Going from `CNC(C)[C@H]1CCC2C3CC=C4C(=O)[C@@H](NC(=O)C=C(C)C)CC[C@]4(C)C3CC[C@@]21C` (some centres undefined) to `O=C1/C(=C2\SC(=S)N(C3CC3)C2=O)SC(=S)N1C1CC1`, the growth rises from 13.9% to 95.6%.
